Sampled rows, rich in hits. Any-hit rate of the full collection: about 3.5%.
FBW7 activator – activators of human E3 ligase FBW7; hit rate 0.13% among 650,000; AlphaScreen FBW7–phospho-cyclin E peptide binding, activator screen; Q969H0; normalized activity (activation), % at 26.1 µM; in the data active = normalized activity above about 1.9%;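 also: purified mutant Fbw7 with reduced substrate affinity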
GPR151 ag – activators of human GPR151; Q8TDV0; PathHunter beta-arrestin GPR151 cells, luminescence; activation, % at 11.2 µM; hit rate 1% among 650,000; in the data active = activation above about 4.9%;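 also: 0% = median of compound wells and 100% = cells with positive control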
Target sequence (Q8TDV0 whole entry, looked up): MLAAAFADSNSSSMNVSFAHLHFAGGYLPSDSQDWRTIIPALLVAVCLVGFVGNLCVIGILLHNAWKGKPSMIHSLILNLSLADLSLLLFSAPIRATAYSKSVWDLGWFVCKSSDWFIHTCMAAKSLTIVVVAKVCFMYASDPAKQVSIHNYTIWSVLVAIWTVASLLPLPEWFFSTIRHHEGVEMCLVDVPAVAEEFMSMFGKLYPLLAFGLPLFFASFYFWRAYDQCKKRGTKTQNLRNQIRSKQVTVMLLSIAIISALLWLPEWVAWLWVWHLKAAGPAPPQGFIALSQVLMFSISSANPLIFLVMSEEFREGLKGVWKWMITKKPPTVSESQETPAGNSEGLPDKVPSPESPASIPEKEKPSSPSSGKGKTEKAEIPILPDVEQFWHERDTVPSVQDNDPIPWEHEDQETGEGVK
TEAD-YAP block – TEAD-YAP interaction inhibition | AID 1259422 | hit rate 1.4% among 640,000 | HEK-TIYL cells, TEAD-Gal4/YAP UAS-luciferase luminescence | inhibition, % at 9.12 µM; in the data active = inhibition above about 32%;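 also: 0% = median of test compound wells and 100% = reference inhibitor wells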
MITF inh – inhibitors of human MITF | hit rate 0.91% among 650,000 | inhibition, % at 2.6 µM | AlphaScreen MITF homodimerization, bead proximity signal; in the data active = inhibition above about 50%;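 also: 0% = vehicle wells with protein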
* marks the source's active call; other numbers are inactive results; . = no result given.

SMILES	FBW7 activator	GPR151 ag	TEAD-YAP block	MITF inh
CCOc1ccc(-n2c(-c3ccc(OC)cc3)c[n+]3c2CCCCC3)cc1	0	1	85*	-3
COc1ccccc1CNc1ncnc2sc(C)c(C)c12	0	1	2	-1
CC(C)(C)OC(=O)N1CCC(Nc2ccnc(Cl)n2)CC1	0	1	35*	5
O=C1CCCN1CCCNc1nc(Nc2ccc(N3CCOCC3)cc2)nc2c1ncn2-c1ccsc1	0	-1	59*	-1
Cc1ccc2oc(-c3ccccc3)cc(=NCCO)c2c1	0	1	-8	0
CCOc1cc(C2C(C(=O)OC)=CN(Cc3ccc(OC)c(OC)c3)C=C2C(=O)OC)ccc1O	1	0	48*	13
Nc1nc(Nc2ccc3ncccc3c2)nc2c1ncn2-c1ccsc1	38*	0	6	-14
O=C(Nc1ccc2c(c1)OCO2)c1csc(Nc2ccc3ncccc3c2)n1	0	3	-11	3
Cc1ccc(S(=O)(=O)NC[C@@H]2CC3C=CC2C3)cc1 (some centres not stated)	0	-1	1	10
CCOC(=O)N1CCN(C(=O)CSc2nnc(-c3c[nH]c4ccccc34)n2CC)CC1	0	-2	36*	-13
O=C(N/N=C/c1c(O)ccc2ccccc12)c1[nH]ncc1Br	-1	0	42*	26
Cc1cccc(C2CC(=O)Nc3cc4c(cc32)OCO4)c1 (configuration not stated)	0	-1	18	8
CCOc1ccc2[nH]c(=O)c(CN(Cc3cccnc3)S(=O)(=O)c3ccccc3)cc2c1	0	0	41*	3
CC(C)n1cnc2c(NC3CCN(Cc4ccccc4)CC3)nc(Nc3ccccc3)nc21	0	0	15	8
CCNC(=O)N1CCC(c2nnc(-c3ccccc3OC)s2)CC1	0	0	-7	-4
O=C(CCc1nnc(CCc2ccccc2)o1)NCc1cnc2ccccc2c1	0	1	2	3
CC(CO)Nc1c2ccccc2nc2ccccc12 (configuration not stated)	0	-1	38*	-5
Oc1c(C(c2cccs2)N2CCOCC2)ccc2cccnc12 (configuration not stated)	-1	2	77*	61*
O=C(Cn1c(=O)n(CCc2ccccc2)c(=O)c2cccnc21)Nc1ccccc1F	0	0	-1	-6
O=P(O)(O)OC1C(O)C(OP(=O)(O)O)C(O)C(OP(=O)(O)O)C1O (configuration not stated)	.	-1	.	-4
O=Cc1cccc(-c2ccc(N3CCN(c4c(Cl)cncc4Cl)CC3)nc2)c1	0	0	-12	3
CN(C)c1cccc(Nc2ccnc3c(-c4cccc(CO)c4)cnn23)c1	0	1	63*	-19
O=C(Nc1ccc(Br)cc1)C(Cc1ccccc1)N1C(=O)c2ccccc2C1=O (configuration not stated)	0	0	5	-3
Cc1ccccc1C(=O)Nc1ccc2nc(NC(=O)c3ccccc3C)sc2c1	0	1	55*	7
O=C(N/N=C/c1ccc([N+](=O)[O-])cc1)c1cccc(O)c1	0	-2	40*	12
SMILES	FBW7 activator	GPR151 ag	TEAD-YAP block	MITF inh
O=C(Nc1ccc2oc(-c3ccccc3F)nc2c1)c1cc([N+](=O)[O-])ccc1Cl	0	0	32*	14
CCc1nnc(NC(=O)CSCC(=O)O)s1	0	1	8	-1
CN1CCN(CC(=O)N2c3ccccc3Sc3ccccc32)CC1	0	2	3	1
O=C(COc1ccc(/C=C2/NC(=O)N(c3ccccc3)C2=O)cc1)Nc1ccc(F)cc1	0	-1	3	15
O=C1C2C(C(=O)N1/N=C/c1ccc(-c3ccc([N+](=O)[O-])cc3)o1)C1C=CC2C12CC2 (configuration not stated)	0	-1	-3	6
CCCCCOc1ccc(NC(=O)CSc2cccc3cccnc23)cc1	-1	-1	37*	4
COc1ccc(NS(=O)(=O)c2ccc(Cc3ccc(S(=O)(=O)Nc4ccc(OC)cc4OC)cc3)cc2)c(OC)c1	1	0	37*	20
COc1cccc(/C=C2/NC(=O)N(c3ccccc3)C2=O)c1O	0	-7	35*	-11
N#C/C(=C\c1ccc(O)c(O)c1)c1nc(-c2ccc3c(c2)OCO3)cs1	0	0	18	58*
O=c1c(O[C@@H]2O[C@H](CO)[C@@H](O)[C@H](O)[C@H]2O)c(-c2ccc(O)c(O)c2)oc2cc(O)cc(O)c12	0	1	-2	61*
COc1ccc2[nH]c(C)c(C(=O)O)c2c1	1	2	0	16
Cc1ccc(NC(=S)c2ccccn2)cc1	0	-9	51*	15
CC(C)c1ccccc1NC(=O)/C=C/C(=O)O	0	0	-1	5
CC(C)(C)c1ccc(-c2noc(CCC(=O)NC3CCCC3)n2)cc1	0	1	64*	8
COc1ccc(-c2cc3nc(C)cc(N4CCN(c5ccccn5)CC4)n3n2)cc1OC	0	-1	7	22
O=C(CS(=O)(=O)Cc1ccccc1)Nc1nccs1	2	-1	21	12
CS/C(=C\[N+](=O)[O-])Nc1ccc(C(C)C)cc1	0	0	54*	-16
COc1cc(Nc2cc(Nc3ccccn3)nc(N)n2)cc(OC)c1OC	0	1	44*	-9
COc1ccc(C(=O)Nc2cccnc2)cc1OC	0	-1	-18	-2
CC(=O)NC(c1cccc([N+](=O)[O-])c1)c1ccc2cccnc2c1O (configuration not stated)	-2	0	83*	74*
COc1ccc(COC(=O)c2cccc(S(=O)(=O)NCc3ccccc3)c2)cc1F	0	1	45*	-3
CCc1ccc(N(C(=O)c2csnn2)C(C(=O)NC2CCCC2)c2ccncc2)cc1 (configuration not stated)	0	-1	-9	10
COCCN(Cc1ccsc1)C(=O)NCc1ccc(OC)c(OC)c1	0	-1	4	6
COc1ccc2nc(NC(=O)c3nn(C)cc3C)sc2c1	3.6*	-9	-19	-3
CCOC(=O)C(NC(=O)/C(=C\c1ccc(Br)cc1)NC(=O)c1ccccc1)C(C)O (configuration not stated)	0	0	-2	-6
SMILES	FBW7 activator	GPR151 ag	TEAD-YAP block	MITF inh
CC(=O)N(/N=C1\Sc2ccccc2C1=O)c1ccccc1[N+](=O)[O-]	0	-1	59*	25
COc1ccc(CNC(=O)CCCc2ccccc2)cc1	0	-1	-7	-19
NC(=S)N=Nc1c(O)n(CN2CCOCC2)c2ccccc12	-1	1	7	-2
CCN1CCN(Cc2ccc(NC(=O)Nc3ccc(OC)cc3)cc2)CC1	1	3	-33	22
CSc1ccccc1NC(=O)CNC(=O)c1c[nH]c2ccccc12	0	0	1	6
CC(C)N(C(=O)c1ccc(-c2nc3ccccc3s2)cc1)C(C)C	0	-1	54*	-11
Cc1ccc(Oc2ccc(-c3cnc4ccccc4n3)cc2[N+](=O)[O-])cc1C	1.9*	0	14	1
C=CCNC1CCN(c2ccc(CC(=O)N3CCC[C@H]3C(=O)OC)cc2)CC1	1	0	2	2
CC(=O)c1ccc(NC(=O)/C=C/c2cccc(C(F)(F)F)c2)cc1	0	-1	-12	4

Assay outcomes: PubChem BioAssay, The Scripps Research Institute Molecular Screening Center
